Growth data for 8 compounds are collected here from PubChem BioAssay (NCI).

The panel holds about 83,000 compounds, 20% with a hit somewhere; the sample as a whole holds those more often.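 Plates (96-well) were seeded with cells, treated with compound at one concentration, and incubated for 48 hours before percent growth was determined.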 Unmarked numbers belong to inactive results. Active and inactive are the calls of the source. Rule for the calls: active = growth percent below 10; inactive = the rest.

Assay in all cases: NCI-60 one-dose screen, 48 h (100 = growth as untreated, 0 = no growth, -100 = all killed)
In one assay the test system is SK-MEL-2 melanoma. The note with it: 10 µM unless noted.
A further assay has as its system EKVX NSCLC. Particulars: 10 µM unless noted.
Another assay has as its system SN12C renal. Particulars: 10 µM unless noted.
In a further assay the test system is UO-31 renal. Particulars: 10 µM unless noted.
Another assay concerns TK-10 renal. The note with it: 10 µM unless noted.
Another assay concerns ACHN renal. Particulars: 10 µM unless noted.
The next assay has as its system CAKI-1 renal. The note with it: 10 µM unless noted.
The next assay deals with A498 renal. Particulars: 10 µM unless noted.
A further assay concerns CCRF-CEM leukemia. Particulars: 10 µM unless noted.
A further assay has as its system MOLT-4 leukemia. The note with it: 10 µM unless noted.
Another assay deals with SR leukemia. Particulars: 10 µM unless noted.
A further assay concerns RPMI-8226 leukemia. The note with it: 10 µM unless noted.
Another assay deals with OVCAR-8 ovarian. The note with it: 10 µM unless noted.
In the next assay the test system is OVCAR-5 ovarian. Particulars: 10 µM unless noted.
A further assay deals with OVCAR-4 ovarian. The note with it: 10 µM unless noted.
A further assay relates to SK-OV-3 ovarian. Particulars: 10 µM unless noted.
The subject of the next assay is IGROV1 ovarian. The note with it: 10 µM unless noted.
The test system of another assay is OVCAR-3 ovarian. Particulars: 10 µM unless noted.
Another assay has as its system HS 578T breast. The note with it: 10 µM.
The next assay relates to NCI/ADR-RES ovarian. The note with it: 10 µM unless noted.

Take `CN1CCN(Cc2ccc(NC(=O)c3cncc(C#Cc4ncc5cnccn45)c3)cc2C(F)(F)F)CC1`: the growth in the assay on SK-MEL-2 melanoma was -12.9% (active); in the assay with EKVX NSCLC, 77.2%; in the assay on SN12C renal, 54.5%; in the assay with UO-31 renal, 18.3%; in the assay with TK-10 renal, 81.4%; in the assay on ACHN renal, 30.7%. Besides, the growth was 31.5% in the assay on CAKI-1 renal; 65.2% in the assay with A498 renal; 41.9% with CCRF-CEM leukemia; 43.5% in the assay with MOLT-4 leukemia; 50.8% with SR leukemia; 44.3% in the assay with RPMI-8226 leukemia. Further, the growth in the assay on OVCAR-8 ovarian was 70%; in the assay with OVCAR-5 ovarian, 35.1%; in the assay with OVCAR-4 ovarian it was 41.3%; in the assay with SK-OV-3 ovarian it was 42.8%; in the assay with IGROV1 ovarian, 42.2%; in the assay with OVCAR-3 ovarian, 69.6%. Also, the growth with HS 578T breast was 52.2%; in the assay with NCI/ADR-RES ovarian, 92.7%.

Regarding `CC(C)OC(=O)c1ccc([N+](=O)[O-])cc1`, the growth is 122% in the assay on SK-MEL-2 melanoma; 96% with EKVX NSCLC; 97.7% in the assay with SN12C renal; 104% with UO-31 renal; 113% in the assay on TK-10 renal; 114% in the assay with ACHN renal. Further, the growth in the assay with CAKI-1 renal is 103%; in the assay on A498 renal it was 79.2%; in the assay on CCRF-CEM leukemia, 103%; in the assay with MOLT-4 leukemia, 113%; in the assay on SR leukemia it was 102%; in the assay with RPMI-8226 leukemia, 98.5%. Moreover, the growth with OVCAR-8 ovarian was 108%; in the assay on OVCAR-5 ovarian, 112%; in the assay on OVCAR-4 ovarian, 111%; in the assay with SK-OV-3 ovarian it was 107%; in the assay on IGROV1 ovarian, 119%; in the assay with OVCAR-3 ovarian, 117%. For the same compound, the values for the growth with HS 578T breast and in the assay on NCI/ADR-RES ovarian were 112% and 104%, respectively.

Turning to `Cc1ccc(N=CNN=C(N)N)cc1`, the growth was 114% in the assay with SK-MEL-2 melanoma; 117% with EKVX NSCLC; 99.3% in the assay with SN12C renal; 76.6% in the assay on UO-31 renal; 118% with TK-10 renal; 102% with ACHN renal. For the same compound, the growth in the assay with CAKI-1 renal was 97%; in the assay on A498 renal, 99.2%; with CCRF-CEM leukemia it was 101%; in the assay with MOLT-4 leukemia, 95.4%; in the assay on SR leukemia, 76.9%; with RPMI-8226 leukemia, 99.4%. The growth is 91% in the assay on OVCAR-8 ovarian; 99.5% in the assay with OVCAR-5 ovarian; 94.5% with OVCAR-4 ovarian; 104% in the assay on SK-OV-3 ovarian; 103% with IGROV1 ovarian; 112% in the assay on OVCAR-3 ovarian. In addition, the growth with HS 578T breast was 140%; in the assay on NCI/ADR-RES ovarian, 108%.

For the compound `CC(C)c1ccc(Cn2ccc3c4c(N)nc(NC5CC5)nc4ccc32)cc1`, the growth in the assay on SK-MEL-2 melanoma is -82.6% (active); in the assay on EKVX NSCLC it was -84.2% (active); with SN12C renal it was -91.5% (active); in the assay with UO-31 renal it was -99% (active); in the assay with TK-10 renal it was -97.2% (active); in the assay on ACHN renal it was -98.9% (active). The growth was -98.6% (active) in the assay on CAKI-1 renal; -82.3% (active) in the assay with A498 renal; -16.3% (active) in the assay with CCRF-CEM leukemia; -42.8% (active) with MOLT-4 leukemia; -45.8% (active) in the assay with SR leukemia; -54.7% (active) with RPMI-8226 leukemia. Also, the growth was -77.8% (active) in the assay with OVCAR-8 ovarian; -85.9% (active) with OVCAR-5 ovarian; -37.4% (active) with OVCAR-4 ovarian; -87.2% (active) with SK-OV-3 ovarian; -87.4% (active) in the assay with IGROV1 ovarian; -87.6% (active) in the assay on OVCAR-3 ovarian. The growth in the assay on HS 578T breast is -57.1% (active); in the assay with NCI/ADR-RES ovarian, -74.4% (active).

Consider `COc1ccc(/C=c2\c(=O)n(-c3ccccc3)c3nn4c(=O)c(=O)[nH]nc4n23)cc1`, for which the growth with SK-MEL-2 melanoma was 109%; in the assay with EKVX NSCLC, 104%; in the assay with SN12C renal, 108%; with UO-31 renal, 83%; in the assay with TK-10 renal it was 133%; in the assay with ACHN renal, 114%. Moreover, the growth in the assay with CAKI-1 renal is 90.4%; in the assay on A498 renal, 118%; with CCRF-CEM leukemia, 106%; in the assay with MOLT-4 leukemia it was 110%; in the assay on SR leukemia it was 108%; in the assay on RPMI-8226 leukemia, 110%. Further, the growth in the assay with OVCAR-8 ovarian was 109%; in the assay on OVCAR-5 ovarian it was 146%; in the assay on OVCAR-4 ovarian it was 107%; in the assay on SK-OV-3 ovarian, 113%; in the assay on IGROV1 ovarian it was 113%; with OVCAR-3 ovarian, 115%. Moreover, the growth with HS 578T breast was 114%; with NCI/ADR-RES ovarian it was 106%.

`CN1CCN(Cc2ccc(NC(=O)c3ccc(C#N)c(C#Cc4cnc(N)c5ncccc45)c3)cc2C(F)(F)F)CC1`: the growth was 72.4% with SK-MEL-2 melanoma; 96.6% in the assay on EKVX NSCLC; 86.3% with SN12C renal; -81.8% (active) with UO-31 renal; 76.9% in the assay on TK-10 renal; -56.4% (active) in the assay on ACHN renal. The growth is 94.1% with CAKI-1 renal; 89.5% with A498 renal; 27% in the assay on CCRF-CEM leukemia; 59.6% in the assay with MOLT-4 leukemia; 9.25% (active) in the assay on SR leukemia; 69.7% in the assay with RPMI-8226 leukemia. In addition, the growth with OVCAR-8 ovarian was 12.6%; in the assay on OVCAR-5 ovarian, 18%; in the assay on OVCAR-4 ovarian it was 75.2%; with SK-OV-3 ovarian, 97.6%; in the assay on IGROV1 ovarian, 55.3%; with OVCAR-3 ovarian, 102%. For the same compound, the growth in the assay on HS 578T breast was 68.2%; in the assay with NCI/ADR-RES ovarian, 94%.

Turning to `CCNC(=S)N(Cc1ccccc1)Cc1ccccc1`, the growth in the assay on SK-MEL-2 melanoma is 98.6%; in the assay with EKVX NSCLC, 93.1%; in the assay with SN12C renal, 103%; with UO-31 renal it was 74.6%; in the assay on TK-10 renal, 106%; in the assay on ACHN renal, 96.3%. Also, the growth in the assay with CAKI-1 renal was 93.5%; in the assay on A498 renal, 116%; with CCRF-CEM leukemia, 132%; in the assay with MOLT-4 leukemia, 82.4%; in the assay on SR leukemia it was 72%; in the assay with RPMI-8226 leukemia it was 110%. Besides, the growth was 103% in the assay with OVCAR-8 ovarian; 91% in the assay on OVCAR-5 ovarian; 124% in the assay with OVCAR-4 ovarian; 105% in the assay on SK-OV-3 ovarian; 113% with IGROV1 ovarian; 123% in the assay on OVCAR-3 ovarian. Also, the growth in the assay on HS 578T breast is 136%; with NCI/ADR-RES ovarian, 106%.

With `CN1CCN(Cc2ccc(NC(=O)c3cncc(C#Cc4ncc5ccccn45)c3)cc2C(F)(F)F)CC1`, the growth with SK-MEL-2 melanoma was -8.17% (active); in the assay on EKVX NSCLC, 43.9%; in the assay with SN12C renal it was 24%; with UO-31 renal, 5.98% (active); with TK-10 renal, 53.4%; in the assay with ACHN renal, 13.1%. The growth in the assay with CAKI-1 renal is 1.78% (active); in the assay on A498 renal it was 11.4%; in the assay on CCRF-CEM leukemia, 8.69% (active); with MOLT-4 leukemia, 17.8%; in the assay on SR leukemia, 15.6%; in the assay on RPMI-8226 leukemia, 21.1%. In addition, the growth with OVCAR-8 ovarian was 24.7%; in the assay on OVCAR-5 ovarian, 32.8%; with OVCAR-4 ovarian it was 7.89% (active); in the assay on SK-OV-3 ovarian it was 19.6%; in the assay on IGROV1 ovarian it was 17.9%; in the assay with OVCAR-3 ovarian, 36.9%. Further, the results for the growth in the assay with HS 578T breast and with NCI/ADR-RES ovarian were 7.01% (active) and 27.7%, respectively.
